# Screen size: about 2,400 compounds; about 750 (31%) were called active. This is one part of the list. A number with no mark means an inactive call.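 How the source made its calls: active means median signal gain over dofetilide-blocked control wells reaching their mean plus 3 SD, so readout 1 at least 0; inactive means the rest.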
# Biological target: Voltage-gated inwardly rectifying potassium channel KCNH2 (Homo sapiens) (UniProt Q12809)
# Test: modulators restoring hERG flux under dofetilide – cell-based, thallium flux, duplicate retest, dofetilide IC70, confirmation (AID 1835)
# Details: hERG cell line, FluxOR thallium flux, dofetilide-blocked; at 10 µM; stronger effect = higher value
# Voltage-gated inwardly rectifying potassium channel KCNH2 (Homo sapiens), sequence (Q12809 whole entry, looked up): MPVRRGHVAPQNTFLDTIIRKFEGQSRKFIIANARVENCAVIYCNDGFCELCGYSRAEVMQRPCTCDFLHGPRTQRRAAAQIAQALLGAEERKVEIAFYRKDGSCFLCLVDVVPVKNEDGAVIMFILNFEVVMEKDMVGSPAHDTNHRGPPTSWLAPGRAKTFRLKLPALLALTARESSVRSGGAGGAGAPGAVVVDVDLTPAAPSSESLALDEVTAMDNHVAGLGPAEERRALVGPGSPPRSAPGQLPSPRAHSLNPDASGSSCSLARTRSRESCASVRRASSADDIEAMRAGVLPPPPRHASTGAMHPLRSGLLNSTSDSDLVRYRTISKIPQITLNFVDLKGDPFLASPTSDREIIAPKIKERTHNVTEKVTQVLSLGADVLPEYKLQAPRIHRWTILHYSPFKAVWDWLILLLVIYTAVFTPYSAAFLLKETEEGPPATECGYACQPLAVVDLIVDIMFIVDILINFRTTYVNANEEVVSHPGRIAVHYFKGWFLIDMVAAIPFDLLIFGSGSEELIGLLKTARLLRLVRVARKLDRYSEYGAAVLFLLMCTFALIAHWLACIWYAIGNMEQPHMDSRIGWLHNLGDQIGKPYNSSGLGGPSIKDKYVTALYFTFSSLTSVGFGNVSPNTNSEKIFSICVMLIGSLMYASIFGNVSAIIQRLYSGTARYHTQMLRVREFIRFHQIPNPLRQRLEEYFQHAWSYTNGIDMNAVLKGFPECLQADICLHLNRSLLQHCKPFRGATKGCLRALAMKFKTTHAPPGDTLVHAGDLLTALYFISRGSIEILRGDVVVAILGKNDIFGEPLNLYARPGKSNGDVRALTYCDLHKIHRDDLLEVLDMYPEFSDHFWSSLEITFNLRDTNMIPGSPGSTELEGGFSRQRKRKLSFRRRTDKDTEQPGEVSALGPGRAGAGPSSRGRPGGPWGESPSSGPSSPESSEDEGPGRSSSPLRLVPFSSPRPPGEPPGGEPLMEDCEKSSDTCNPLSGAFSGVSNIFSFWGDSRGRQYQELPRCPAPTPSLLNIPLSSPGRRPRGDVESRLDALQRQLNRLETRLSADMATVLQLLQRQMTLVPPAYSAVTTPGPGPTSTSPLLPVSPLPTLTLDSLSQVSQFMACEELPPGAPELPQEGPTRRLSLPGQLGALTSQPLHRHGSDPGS
row,Compound,"activity increase over dofetilide control, less the hit threshold"
1,COc1ccccc1C(=O)NCc1ccc2c(c1)OCO2,-10%
2,COc1ccc(-c2nc(=S)c3c([nH]2)Oc2ccc(C)cc2C3)cc1O,-22%
3,Clc1ccc(Nc2nc3cccnc3s2)cc1,-18%
4,O=C(CSc1ccccc1)N1CCN(S(=O)(=O)c2cccs2)CC1,-10%
5,CCc1nnc(NC(=O)C2CCCCN2S(=O)(=O)c2ccccc2)s1 (centres undefined),-16%
6,Cc1cc(C(=O)NNC2CC(=O)N(c3ccc4ccccc4c3)C2=O)c(C)o1 (centres undefined),-6%
7,CCCCCC/C(C)=C1/SC(=S)NC1=O,87% (active)
8,CN1C(=O)C2(OCC(C)([N+](=O)[O-])CO2)c2ccccc21 (centres undefined),-7%
9,Cc1cc([N+](=O)[O-])c(C)cc1-c1ccc(/C=N/NC(=O)Cn2nnnc2N)o1,0% (active)
10,O=C(NC(=S)NNC(=O)c1cccs1)c1ccc(Br)o1,-23%
11,COCCCNC(=O)CCc1nnc(Cc2ccc(-c3ccccc3)cc2)o1,-16%
12,CCCn1c(=S)[nH]c2ccc(C(F)(F)F)cc21,-3%
13,CN(C(=S)NC(=O)c1ccccc1Br)C1CCCCC1,1% (active)
14,O=C(NCc1cccnc1)c1ccc(NS(=O)(=O)c2ccc(F)cc2)cc1,-9%
15,CC(C)Cn1c(=S)[nH]c2cc(Cl)ccc21,5% (active)
16,CC(C)c1ccc(CNc2nc3nc4c(c(=O)n3[nH]2)CCC4)cc1,-6%
17,O=C(Nn1c(O)c(C=C2N=c3ccccc3=N2)sc1=S)c1cccc(Cl)c1,33% (active)
18,Cc1ccc(/C=C2/C(=N)N3N=C(CC(=O)N4CCCC4)SC3=NC2=O)cc1,-2%
19,COc1ccccc1-n1cnc2cc(NS(=O)(=O)c3ccc(Br)cc3)ccc21,-24%
20,N#CC(=C1SC=CS1)c1nc(-c2ccccc2)cs1,-7%
21,O=C(O)c1c2c(nc3ccccc13)/C(=C/c1cccc([N+](=O)[O-])c1)CCC2,-18%
22,CCC1SC2=NC(C)=C(C(=O)OC)C(c3ccc(C(=O)OC)cc3)N2C1=O (centres undefined),-1%
23,O=C(CN1C(=O)NC(Cc2ccccc2)C1=O)Nc1ccccc1OC(F)F (centres undefined),-10%
24,Cc1cc(C)c(S(=O)(=O)NCc2ccccn2)c(C)c1,-6%
25,Cc1ccc2nc(-c3ccncc3)cc(C(=O)Nc3ccc4c(c3)OCCO4)c2c1,-15%
26,C/C(=N/NC(=S)Nc1cccc(C)c1)c1cccc([N+](=O)[O-])c1,-1%

row,Compound,"activity increase over dofetilide control, less the hit threshold"
1,Cc1cc(S(=O)(=O)Nc2ccc(C(=O)N3CCN(C(=O)c4ccco4)CC3)cc2)ccc1F,-13%
2,c1ccc(SSc2ccccn2)nc1,-21%
3,Cc1ccc(NC(=O)c2ccc3c(c2)OCO3)cc1Cl,-10%
4,CCOC(=O)c1sc(NC(=S)NC(=O)c2cccc(OC)c2)nc1C,7% (active)
5,O=C(O)C/C(=C\c1cc(Br)cs1)c1nc2ccccc2o1,-6%
6,COc1ccc(-c2cc(C(=O)N3CCCC3)no2)cc1OC,0%
7,COc1ccc(NC(=O)CSCC(=O)Oc2c(OC)cccc2OC)cc1,-26%
8,Cc1cccc(NC(=O)CN2C(=O)S/C(=C\c3cccn3-c3cccc(C(=O)O)c3)C2=O)c1,7% (active)
9,COc1ccc(NC(=O)C(=O)NNC(=O)c2ccc(Cl)cc2Cl)cc1,59% (active)
10,COc1cccc(C2C3=C(N=c4s/c(=C\c5ccc(OCC(=O)O)cc5)c(=O)n42)c2ccccc2CC3)c1 (centres undefined),-29%
11,CN(C)S(=O)(=O)c1cc(NC2CC(=O)N(c3ccc(F)cc3)C2=O)ccc1Cl (centres undefined),-2%
12,C/C(=N\NC(=O)COc1ccc(C)cc1C(C)C)c1ccc(-n2ccnc2)cc1,6% (active)
13,COc1ccccc1NC(=O)C(=O)NNC(=O)c1ccco1,35% (active)
14,CN1CCN(C(=S)NC(=O)c2ccc(C(C)(C)C)cc2)CC1,-15%
15,O=C(COc1nsnc1N1CCOCC1)Nc1ccc(Cl)cc1,-21%
16,Nc1nc2c(s1)CCc1c-2cnn1-c1ccccc1,-46%
17,Cc1nc(SCC(=O)NCC2CCCO2)c2c3c(sc2n1)CCCC3 (centres undefined),9% (active)
18,O=[N+]([O-])c1cc(S(=O)(=O)/N=C(/c2ccccc2)N2CCOCC2)ccc1Cl,-16%
19,Cc1cc2ccccn2c1C(=S)NC(=O)c1ccccc1,50% (active)
20,Cc1nn(Cc2ccccc2)c2c1C(c1cccnc1)C(C#N)=C(N)O2 (centres undefined),-6%
21,CC(C)CCNC(=O)CCc1nnc(Cc2c[nH]c3ccccc23)o1,-9%
22,CCOC(=O)C(=CNc1cc(C)nn1C(C)(C)C)C(=O)OCC,2% (active)
23,CSC(=S)N/N=C/c1ccc(Br)cc1,46% (active)
24,C=CCn1c(SCC(=O)Nc2cccc(C)c2)nnc1-c1cnccn1,-18%
25,O=C1OC(/C=C/c2ccccc2)=NC/1=C/c1ccco1,-15%
26,O=C(CC1NC(=O)NC1=O)Nc1ccccc1 (centres undefined),-19%

row,Compound,"activity increase over dofetilide control, less the hit threshold"
1,COc1ccc(NC(=O)C(=O)NNC(=O)COc2ccc(Cl)cc2)c(OC)c1,30% (active)
2,COc1ccc(-c2nn(-c3ccccc3)cc2C(=O)Nc2cccc(C(=O)O)c2)cc1[N+](=O)[O-],-27%
3,COc1cc2c(cc1OC)C(C)N(C(=S)NC(=O)c1ccccc1)CC2 (centres undefined),-18%
4,COc1cccc(-n2nc(C(=O)O)c3ccccc3c2=O)c1,11% (active)
5,Cc1ccc2cc(CN(CCCN(C)C)C(=S)NCc3ccccc3)c(=O)[nH]c2c1C,-19%
6,COCCN1C(=O)C(=O)/C(=C(/O)c2ccc(S(=O)(=O)N3CCOCC3)cc2)C1c1ccc(OC)c(OC)c1 (centres undefined),-17%
7,Nc1cccc2c1C(=O)N(CC(=O)NC13CC4CC(CC(C4)C1)C3)C2=O,-9%
8,O=C(NC(=S)Nc1ccccc1)c1ccc(Br)o1,5% (active)
9,O=C(O)C[C@H]1c2cc(F)ccc2S(=O)(=O)N1C1CCCCC1,-15%
10,CCOC(=O)c1nnsc1NC(C)=O,-13%
11,Cc1ccc2c(c1)C1CN(C)CCC1N2C(=S)NC(=O)c1ccc(Br)cc1 (centres undefined),-26%
12,COc1ccc(-c2csc(NC(=S)NC(=O)c3cccs3)n2)cc1Br,6% (active)
13,CCN(CC)c1ccc(NC(=S)NC(=O)c2cccs2)cc1,8% (active)
14,Cc1ccc(N/C=C/C(=O)c2cccs2)cc1,-15%
15,CCC(NS(=O)(=O)c1ccc(OC)cc1)C(=O)O (centres undefined),-13%
16,CC(C)=CCCC1=CCC2C(=O)NNC(=O)C2C1 (centres undefined),-11%
17,CC(/C=C1\SC(=S)N(NS(=O)(=O)c2ccc(C)cc2)C1=O)=C\c1ccccc1,7% (active)
18,O=C(Cc1cccs1)Nn1c(Cc2cccs2)nc2ccccc2c1=O,-7%
19,Cc1cccc(/C=N/Nc2ccc3ccccc3n2)c1,-3%
20,Fc1ccc(-n2cc(-c3ccccc3)c3c(=S)nc[nH]c32)cc1,-1%
21,Cc1nn(-c2ccccc2)c(Cl)c1/C=C1\SC(=S)NC1=O,51% (active)
22,CC(C)CCn1c(=S)[nH]c2ncccc2c1=O,-1%
23,COc1ccc(N2CCN(C(=S)Nc3cccc(OC)c3)CC2)cc1,-11%
24,CC1=CCC[C@@H]2[C@@](C)(CC/C(C)=C/C(=O)O)[C@H](C)CC[C@@]12C,84% (active)
25,CCCCCCc1cc2cc(-c3nnc(-c4ccccc4)o3)c(=O)oc2cc1O,-13%
26,OC(CCN1CCOCC1)c1ccccc1 (centres undefined),-20%

row,Compound,"activity increase over dofetilide control, less the hit threshold"
1,COc1cccc(CN(C)CC2CCCN(CCc3ccc(Cl)cc3)C2)c1OC (centres undefined),-31%
2,CN1CCN(c2nnc(-c3cccs3)c3ccccc23)CC1,-13%
3,Cc1ccc(Oc2ccc(OCC(=O)NC(CC(C)C)C(=O)O)cc2)cc1 (centres undefined),-20%
4,CCN1C(=O)c2cccc3c(S(=O)(=O)NCC4CCCO4)ccc1c23 (centres undefined),-22%
5,Cc1cc(=O)[nH]c(SCC(=O)NC2CCCCC2)n1,0%
6,CCc1ccc(C(C)NC(=O)c2ccc(F)cc2)cc1 (centres undefined),4% (active)
7,Cc1ccc(NC(=O)c2ccc(NC3=NC4CS(=O)(=O)CC4S3)cc2)cc1 (centres undefined),-14%
8,O=C(Cn1nnc(-c2cccc(C(F)(F)F)c2)n1)N1CCCCCC1,-8%
9,O=C(N/N=C/c1ccc(-c2ccccc2)o1)c1ccccc1O,-1%
10,Cc1cc(NC(=O)CSc2ccc3nnc(-c4cccs4)n3n2)no1,-17%
11,O=S(=O)(NC(=S)NC1CCCCC1)c1ccc(Cl)cc1,10% (active)
12,CCn1c(SCC(=O)NC(=O)NCc2ccco2)nc2sc(C)c(C)c2c1=O,18% (active)
13,CC1CCN(C(=S)NC(=O)c2ccc(C(C)(C)C)cc2)CC1,22% (active)
14,N#Cc1c2n(c3c(=O)n(Cc4ccc(Cl)cc4)cnc13)CCCC2,-14%
15,COc1ccccc1NC(=S)NC(=O)c1ccc(-c2ccc(Cl)cc2)o1,8% (active)
16,CCCOC(=S)NC(=O)c1sc2ccccc2c1Cl,30% (active)
17,CCOC(=O)c1sc2nc(C)[nH]c(=S)c2c1C,21% (active)
18,Cc1c(C(=O)NN2CCN(C)CC2)cccc1[N+](=O)[O-],-16%
19,O=C(CS(=O)(=O)Cc1ccccc1)Nc1ccc(Cl)cn1,-11%
20,Cc1cccc(NC(=S)NC(=O)c2ccc(Br)o2)c1,33% (active)
21,COc1ccc(-c2cnn(C3CCS(=O)(=O)C3)c2N)cc1 (centres undefined),-23%
22,O=C1NC(=S)SC1=C1CCCCCC1,53% (active)
23,COC(=O)CNc1nc(Cl)nc(Nc2ccc(C)cc2)n1,-7%
24,CCOc1ccccc1Nc1nc(-c2sc(C)nc2C)cs1,-9%
25,CC(C)Oc1cc(S(=O)(=O)N2CCCCC2)ccc1N,-18%
26,COC(=O)c1ccc(NC(=S)NC(=O)c2c(-c3ccccc3)noc2C)cc1,-15%

# — PubChem BioAssay AID1835 (Johns Hopkins Ion Channel Center, 2009)
